{
  "source": "PubChem BioAssay (Tox21)",
  "note": "Inconclusive results are not listed. Active and inactive are the calls of the source. The call rests on the fitted dose curve; in most records, active means well fitted cell-killing curve with a large enough effect in the repeat runs; inconclusive means weak or mixed curves, or effect the other way; inactive means flat fitted curve, though single readings scatter. On the % scale 0 is the no-effect control and ±100 the full control effect.",
  "data": [
    {"test": "qHTS assay to identify small molecule antagonists of the retinoid acid receptor (RAR) signaling pathway - cell viability counter screen (AID 1159551); further: nearly all actives have a fitted effect of over 35% in size", "details": "C3RL4 cells viability, ATP luminescence (CellTiter-Glo), 6 h; series mostly up to 92.4 µM; activity change, negative = cytotoxicity: at the top concentration", "method_in_brief": "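ATP-based viability, C3RL4 cells, 6 h at 37 C with 1 uM final retinol co-added after compound; luminescence read 30 min post CellTiter-Glo, RT.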", "values": [
      {"smiles": "CC1=C(C=O)C(C)(C)CCC1", "activity change, negative = cytotoxicity": "0.882% (inactive)"},
      {"smiles": "CCC(=O)OC/C=C/c1ccccc1", "Potency": "inactive"},
      {"smiles": "CCn1cc(C(=O)O)c(=O)c2cc(F)c(N3CCNCC3)nc21", "activity change, negative = cytotoxicity": "0.295% [at 42.5 µM] (inactive)"},
      {"smiles": "C/C(=N/NC(=O)c1ccncc1)C(=O)O", "activity change, negative = cytotoxicity": "0.201% [at 42.5 µM] (inactive)"},
      {"smiles": "CC1CN(c2cc3c(cc2F)c(=O)c(C(=O)O)cn3-c2ccc(F)cc2F)CCN1", "note": "(stereo not given)", "activity change, negative = cytotoxicity": "0.772% [at 8.39 µM] (inactive)"},
      {"smiles": "Nc1nccs1", "activity change, negative = cytotoxicity": "-0.2% (inactive)"},
      {"smiles": "CN1CCN(c2c(F)cc3c(=O)c(C(=O)O)cn4c3c2OCN4C)CC1", "activity change, negative = cytotoxicity": "-0.366% [at 19 µM] (inactive)"},
      {"smiles": "C=CC(C)=CCC=C(C)C", "activity change, negative = cytotoxicity": "-1.14% (inactive)"},
      {"smiles": "CO[Si](C)(OC)OC", "activity change, negative = cytotoxicity": "2.75% (inactive)"},
      {"smiles": "CC(C)(O)c1ccccc1CC[C@@H](SCC1(CC(=O)O)CC1)c1cccc(/C=C/c2ccc3ccc(Cl)cc3n2)c1", "activity change, negative = cytotoxicity": "2.07% [at 42.5 µM] (inactive)"},
      {"smiles": "OC(CCCN1CCCCC1)(c1ccccc1)c1ccccc1", "activity change, negative = cytotoxicity": "-0.857% [at 42.5 µM] (inactive)"},
      {"smiles": "CCCCCCCC/C=C\\CCCCCCCC(=O)OC", "activity change, negative = cytotoxicity": "2.96% (inactive)"},
      {"smiles": "CCCCCCCCCOC(C)=O", "activity change, negative = cytotoxicity": "3.53% (inactive)"},
      {"smiles": "O=C(O)c1snc(Cl)c1Cl", "activity change, negative = cytotoxicity": "-1.44% (inactive)"},
      {"smiles": "CN1Cc2cc(C(=O)N3CCC(C4CCNCC4)CC3)ccc2N[C@@H](CC(=O)O)C1=O", "activity change, negative = cytotoxicity": "3.96% [at 42.5 µM] (inactive)"},
      {"smiles": "CC(N)CN", "note": "(stereo not given)", "activity change, negative = cytotoxicity": "-1.05% (inactive)"},
      {"smiles": "C/C=C(\\C)C(=O)OCCC(C)CCC=C(C)C", "note": "(stereo not given)", "activity change, negative = cytotoxicity": "3.09% (inactive)"},
      {"smiles": "Cc1cc(C(=C2C=CC(=Nc3ccc(S(=O)(=O)O)cc3S(=O)(=O)O)C=C2)c2ccc(Nc3ccc(S(=O)(=O)O)cc3)cc2)ccc1N", "activity change, negative = cytotoxicity": "-4.11% [at 42.5 µM] (inactive)"},
      {"smiles": "CC(CCc1ccc2c(c1)OCO2)NN", "note": "(stereo not given)", "activity change, negative = cytotoxicity": "1.59% [at 42.5 µM] (inactive)"},
      {"smiles": "Cn1c(=O)c2c(ncn2CC(=O)O)n(C)c1=O", "activity change, negative = cytotoxicity": "-2.8% [at 42.5 µM] (inactive)"}
    ]}
  ]
}
